From PubChem BioAssay (NCI) come the findings set out here.

What all share (test): NCI-60 one-dose screen, 48 h (100 = growth as untreated, 0 = no growth, -100 = all killed)
Common to all, as to conditions: 10 µM unless noted

Assay [1] concerns SR leukemia.
Assay [2] concerns RPMI-8226 leukemia.
Assay [3] relates to OVCAR-8 ovarian.
Assay [4] deals with OVCAR-5 ovarian.
Assay [5] deals with OVCAR-4 ovarian.
Assay [6] deals with SK-OV-3 ovarian.
Assay [7] has as its system IGROV1 ovarian.
For assay [8], the system named is OVCAR-3 ovarian.
Assay [9] has as its system HS 578T breast.
The subject of assay [10] is NCI/ADR-RES ovarian.

About 83,000 compounds went through this panel and 20% of them were active in at least one assay; those are over-represented in the sample as a whole.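 48-hour exposure, single concentration, 96-well plates; percent growth endpoint where 0 means no net growth. Active: below 10.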 Unmarked numbers belong to inactive results. Activity calls are given as the source filed them.

`COC(=O)C(C)[C@H]1CC[C@@H]2[C@]1(C)CC=C1[C@]23C=C[C@]2(C[C@@H](OC(C)=O)CC[C@]12C)C(C(=O)OC)C3C(=O)OC` (stereo not given in full): the growth in assay [1] is 55.8%; in [2] it was 60.8%; in [3], 95.7%; in assay [4] it was 109%; in assay [5] it was 85.7%; in assay [6], 111%. Further, the growth is 98.2% in assay [7], 86.4% in assay [8], 102% in [9] and 94.3% in assay [10].

Regarding `Cc1nnc(-c2cc3c(ccc4ccccc43)oc2=O)c2cn(-c3ccc(Cl)cc3)nc12`, the growth in assay [1] is 80.4%; in assay [2], 75%; in assay [3] it was 96.3%; in [4], 108%; in assay [5] it was 83.8%; in assay [6], 91.7%. Besides, the growth in [7] was 87%; in assay [8], 89.8%; in assay [9], 93.8%; in [10] it was 96.3%.

On to `CCN(CC)CCCC(C)Nc1c(C)cnc2cc(Cl)c(C)cc12` (stereo not given), for which the growth in assay [1] is 16.5%; in [2] it was 43.6%; in assay [3] it was 96%; in assay [4] it was 98.1%; in [5], 85.4%; in [6], 98.5%. Moreover, the growth in assay [7] is 96.3%; in [8] it was 92.9%; in [9], 96.3%; in assay [10] it was 93.2%.

Regarding `COC(=O)c1ccc2[nH]c(O)c(C(=Nc3ccc(N(C)C(=O)CN4CCN(C)CC4)cc3)c3ccc4c(c3)OCO4)c2c1`, the growth was 0.377% (active) in assay [1]; -13.7% (active) in [2]; 20.3% in assay [3]; 35.8% in [4]; 28.1% in assay [5]; -8.57% (active) in assay [6]. Further, the growth was 4.12% (active) in [7], 10.9% in assay [8], 10.5% in assay [9] and 104% in [10].

As to `COc1cccc(Cn2cc3c(c2)-c2oncc2CC3)c1`, the growth is 13.8% in [1]; 37.6% in assay [2]; 32.3% in [3]; 42.6% in [4]; 50.9% in assay [5]; 1.4% (active) in assay [6]. The growth was 20.1% in assay [7], -30.4% (active) in assay [8], 8.85% (active) in [9] and 6.75% (active) in assay [10].

Take `CCCCn1c(Cc2ccc(OC)cc2)nc2cc(OC)c(OC)cc2c1=O`: the growth in [1] is 2.75% (active); in [2], 26.1%; in assay [3], 78.2%; in assay [4], 104%; in [5] it was 73.6%; in assay [6] it was 99.4%. Moreover, the growth was 81.3% in assay [7], 86.3% in [8], 94.5% in [9] and 72.5% in assay [10].

With `CCCCCCNC(=O)Oc1ccc(/C(=C(/C)Cc2ccc(OC)cc2)c2ccc(OCCN3CCCCC3)cc2)cc1`, the growth was -0.659% (active) in assay [1]; 76.5% in assay [2]; 81.2% in [3]; 90.5% in [4]; 81% in [5]; 88.8% in assay [6]. Also, the growth in assay [7] is 95.1%; in assay [8] it was 93.9%; in assay [9] it was 80%; in assay [10] it was 86.3%.

Regarding `CC(O)c1cc[cH-]c1.[Fe+2].c1cc[cH-]c1` (stereo not given), the growth in assay [1] is 90.2%; in assay [2] it was 102%; in [3] it was 100%; in assay [4], 100%; in [5], 114%; in assay [6] it was 99.6%. Moreover, the growth in assay [7] was 106%; in assay [8], 108%; in assay [9] it was 104%; in assay [10], 102%.

For the molecule `COc1ccc(-c2nc(SCC(C)C)nc(Nc3ccc(C)cc3)c2C#N)cc1`, the growth in assay [1] was 44.3%; in assay [2] it was 73.2%; in [3] it was 72.3%; in assay [4] it was 86.4%; in assay [5], -50.4% (active); in assay [6], 73.7%. The growth is 59.5% in assay [7], 33.8% in [8], 42.6% in assay [9] and 72.7% in assay [10].

As for `CC(=O)OCC1O[C@@H](OC(C)=O)[C@@H](NC(=O)NS(=O)(=O)c2ccccc2)C(OC(C)=O)[C@@H]1OC(C)=O` (stereo not given in full), the growth is 88.9% in [1]; 107% in [2]; 113% in [3]; 108% in assay [4]; 109% in assay [5]; 113% in assay [6]. Further, the growth in assay [7] was 108%; in assay [8] it was 110%; in assay [9], 109%; in assay [10], 113%.

`CCOC(=O)c1cc(C(=O)c2ccc(Br)cc2)n2cc(C)cc(C)c12`: the growth was 98.1% in assay [1]; 83.7% in assay [2]; 102% in assay [3]; 115% in assay [4]; 91.6% in assay [5]; 86.2% in assay [6]. Moreover, the growth is 102% in assay [7], 104% in assay [8], 89.2% in assay [9] and 99.6% in [10].

For the molecule `O=C(Nc1ccc(Cl)cn1)C1(c2ccccc2)CCCCC1`, the growth is -14.5% (active) in [1]; 93% in [2]; 113% in assay [3]; 102% in assay [4]; 91.6% in assay [5]; 117% in assay [6]. Also, the growth in assay [7] is 534%; in assay [8] it was 118%; in [9], 107%; in assay [10], 125%.
